Reference: PubChem BioAssay
Active and inactive are the calls of the source. Unless noted, no rule for the calls is given here.

Assays:
[1] = test system: XIP peptide (Xip251-270) binding; experiment: XIP fragment 251-270 binding compounds – biochemical, small-molecule microarray, fluorescence 635/667 nm, 0.1 µg/mL protein, primary screen (AID 1182); details: fluorescent protein binding, 635 nm, higher = more signal, called active from +8 up or from −8 down
XIP peptide (Xip251-270) = experiment: compounds binding XIP fragment 251-270 – biochemical, small-molecule microarray, fluorescence 635/667 nm, 0.5 µg/mL protein, primary screen (AID 1183); details: fluorescence 635 nm, higher = more signal
[2] = blood-stage malaria parasite viability loss – strain 3D7, DAPI fluorescence, 100 nL, primary screen (AID 1184);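 also: parasites grown inside human red blood cells in medium with human serum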; details: P. falciparum 3D7 growth, 3 d, higher = more signal
[3] = target: Homeobox protein Hox-A13 (Mus musculus) (UniProt Q62424); experiment: disruptors of Hoxa13 oligonucleotide interaction – biochemical, fluorescence polarization, labeled oligonucleotide, primary screen (AID 1185); details: Hoxa13:DNA binding, 15 min, higher = more signal, called active from +8 up or from −8 down
Homeobox protein Hox-A13 (Mus musculus), sequence (Q62424 whole entry, looked up): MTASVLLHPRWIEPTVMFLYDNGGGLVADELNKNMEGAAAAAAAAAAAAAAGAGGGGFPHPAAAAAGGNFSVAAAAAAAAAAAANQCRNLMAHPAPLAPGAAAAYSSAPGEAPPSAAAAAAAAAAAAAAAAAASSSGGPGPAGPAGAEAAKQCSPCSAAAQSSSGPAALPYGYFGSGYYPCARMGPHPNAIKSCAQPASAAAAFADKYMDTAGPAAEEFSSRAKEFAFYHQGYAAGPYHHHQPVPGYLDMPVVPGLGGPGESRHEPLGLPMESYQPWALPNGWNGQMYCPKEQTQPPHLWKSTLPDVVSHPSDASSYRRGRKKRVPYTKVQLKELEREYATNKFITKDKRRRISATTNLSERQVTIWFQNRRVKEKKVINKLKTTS

[4] = blockers of DNA damage checkpoint Chk1 activation – imaging, HeLa, hydroxyurea, phospho-Chk1 antibody, percent positive cells, primary screen (AID 1186); details: hydroxyurea-induced phospho-Chk1 immunofluorescence imaging, higher = more signal
[5] = blockers of DNA damage checkpoint Chk1 activation – imaging, HeLa, hydroxyurea, phospho-Chk1 nuclear intensity, primary screen (AID 1187); details: hydroxyurea-induced phospho-Chk1 immunofluorescence imaging, higher = more signal

SMILES: CCOC(=O)C[C@H]1[C@H](OC(=O)c2ccc(C(=O)c3ccccc3)cc2)[C@@H](NC(=O)C2CCCCC2)c2cc(OCCCO)ccc2N1C(=O)c1ccc2ccccc2n1
- composite z-score [1]: -0.482 (inactive)
- composite z-score (XIP peptide (Xip251-270)): 0.368
- z-score [2]: -1.69
- z-score [3]: -0.814 (inactive)
- z-score [4]: -0.739 (inactive)
- z-score [5]: -0.573 (inactive)

SMILES: CCOC(=O)C[C@H]1[C@H](OC(=O)c2ccc(C(=O)c3ccccc3)cc2)[C@@H](NC(=O)c2ccc3ccccc3n2)c2cc(OCCCO)ccc2N1C(=O)Cc1ccc(OC)cc1
- composite z-score [1]: -0.667 (inactive)
- composite z-score (XIP peptide (Xip251-270)): -0.219
- z-score [2]: -2.69
- z-score [3]: -0.833 (inactive)
- z-score [4]: -0.824 (inactive)
- z-score [5]: -0.835 (inactive)

SMILES: C=CCNC(=O)[C@@H]1[C@H]2C(=O)O[C@H](c3ccccc3)[C@H](c3ccccc3)N2[C@H](c2ccccc2OCCO)[C@@]12C(=O)Nc1ccc(C#CCCO)cc12
- composite z-score [1]: 0.712 (inactive)
- composite z-score (XIP peptide (Xip251-270)): 0.596
- z-score [2]: -2.22
- z-score [3]: -3.84 (inactive)
- z-score [4]: -0.38 (inactive)
- z-score [5]: -0.262 (inactive)

SMILES: COc1cc(NN2C(C(O)c3cc(OC)c(OC)c(OC)c3)C=CC3C(=O)N(C)C(=O)C32)cc(OC)c1OC (stereo unspecified)
- composite z-score [1]: 0.248 (inactive)
- composite z-score (XIP peptide (Xip251-270)): 0.438
- z-score [2]: -0.354
- z-score [3]: -4.51 (inactive)
- z-score [4]: -0.325 (inactive)
- z-score [5]: -0.328 (inactive)

SMILES: C=CCNC(=O)[C@@H]1[C@H]2C(=O)O[C@H](c3ccccc3)[C@H](c3ccccc3)N2[C@H](c2ccc(OCCO)cc2)[C@@]12C(=O)N(C(=O)OCCOC)c1ccc(C#Cc3ccc(OC)cc3)cc12
- composite z-score [1]: 0.448 (inactive)
- composite z-score (XIP peptide (Xip251-270)): 0.589
- z-score [2]: -2.07
- z-score [3]: -0.573 (inactive)
- z-score [4]: 0.0644 (inactive)
- z-score [5]: 0.22 (inactive)

SMILES: CC[C@@H]1C=C(C(=O)O)[C@H](c2ccc(C#N)cc2)N1S(=O)(=O)c1ccc(C)cc1
- composite z-score [1]: 0.377 (inactive)
- composite z-score (XIP peptide (Xip251-270)): -0.172
- z-score [2]: 1.91
- z-score [3]: -4.62 (inactive)
- z-score [4]: 0.208 (inactive)
- z-score [5]: -0.0106 (inactive)

SMILES: CCCC[C@@H](O)C1=C(COC)C[C@H]2C(=O)N(C)C(=O)[C@H]2[C@H]1CO
- composite z-score [1]: -0.703 (inactive)
- composite z-score (XIP peptide (Xip251-270)): 0.336
- z-score [2]: -0.68
- z-score [3]: -1.8 (inactive)
- z-score [4]: -0.476 (inactive)
- z-score [5]: 0.0423 (inactive)

SMILES: O=c1cccc(-c2ccc([N+](=O)[O-])cc2)o1
- composite z-score [1]: 0.164 (inactive)
- composite z-score (XIP peptide (Xip251-270)): -0.163
- z-score [2]: -0.799
- z-score [3]: -0.755 (inactive)
- z-score [4]: -0.419 (inactive)
- z-score [5]: -0.202 (inactive)

SMILES: O=C1C2C=CC(C(O)c3cccc(O)c3)N(Nc3ccc([N+](=O)[O-])cc3)C2C(=O)N1c1ccccc1 (stereo unspecified)
- composite z-score [1]: -0.232 (inactive)
- composite z-score (XIP peptide (Xip251-270)): 0.342
- z-score [2]: 1.25
- z-score [3]: -3.9 (inactive)
- z-score [4]: 0.181 (inactive)
- z-score [5]: -0.322 (inactive)

SMILES: COc1cc2c(cc1O)C(C1CC1)N(Cc1cccc(OC(F)(F)F)c1)CC2 (stereo unspecified)
- composite z-score [1]: 0.676 (inactive)
- composite z-score (XIP peptide (Xip251-270)): 0.651
- z-score [2]: -1.8
- z-score [3]: -5.17 (inactive)
- z-score [4]: 0.433 (inactive)
- z-score [5]: 0.678 (inactive)

SMILES: CCCCCN1CC=CC23O[C@@H]4/C=C\CCC(C)OC(=O)C4[C@H]2C(=O)N(C(CO)C(C)C)[C@@H]3C1=O (stereo partly specified)
- composite z-score [1]: 0.733 (inactive)
- composite z-score (XIP peptide (Xip251-270)): 0.761
- z-score [2]: -1.07
- z-score [3]: -5.72 (inactive)
- z-score [4]: -0.584 (inactive)
- z-score [5]: -0.113 (inactive)

SMILES: O=C1CS(=O)(=O)C(c2cccc([N+](=O)[O-])c2)N1c1ccccc1 (stereo unspecified)
- composite z-score [1]: 0.784 (inactive)
- composite z-score (XIP peptide (Xip251-270)): 0.263
- z-score [2]: 0.66
- z-score [3]: 0.011 (inactive)
- z-score [4]: -0.346 (inactive)
- z-score [5]: -0.291 (inactive)

SMILES: CCCCC(O)C1C=CC2C(=O)N(C)C(=O)C2N1N(c1ccccc1)c1ccccc1 (stereo unspecified)
- composite z-score [1]: 0.289 (inactive)
- composite z-score (XIP peptide (Xip251-270)): 0.771
- z-score [2]: 1.01
- z-score [3]: -4.42 (inactive)
- z-score [4]: -0.0768 (inactive)
- z-score [5]: -0.691 (inactive)

SMILES: [N-]=[N+]=Nc1ccccc1[C@H]1OC(c2ccc(OCCCO)cc2)=N[C@@]1(Cc1ccccc1)C(=O)NCCN1CCOCC1
- composite z-score [1]: 0.0125 (inactive)
- composite z-score (XIP peptide (Xip251-270)): 0.83
- z-score [2]: -2.18
- z-score [3]: -2.71 (inactive)
- z-score [4]: -0.116 (inactive)
- z-score [5]: 0.205 (inactive)

SMILES: COc1ccc(CCNC(=O)[C@@]2(Sc3ccc(C)cc3)CC(=O)N(Cc3ccccc3C(F)(F)F)[C@@H]2c2ccc(CO)cc2I)cc1
- composite z-score [1]: 0.232 (inactive)
- composite z-score (XIP peptide (Xip251-270)): 0.853
- z-score [2]: -0.77
- z-score [3]: -2.7 (inactive)
- z-score [4]: 0.17 (inactive)
- z-score [5]: 0.68 (inactive)

SMILES: CC(C)(C)OC(=O)COc1cccc(C(=O)CCN2CCOCC2)c1
- composite z-score [1]: 0.123 (inactive)
- composite z-score (XIP peptide (Xip251-270)): 0.248
- z-score [2]: -0.367
- z-score [3]: -1.11 (inactive)
- z-score [4]: -0.118 (inactive)
- z-score [5]: 0.0155 (inactive)
